{"source": "PubChem BioAssay (NCI)", "note": "About 83,000 compounds went through this panel and 20% of them were active in at least one assay; those are over-represented in the sample as a whole.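 Results are percent growth after 48 hours of single-concentration exposure. 100 means growth as in untreated cells, lower positive values show inhibition; negative values down to -100 show cell death.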 Unmarked numbers belong to inactive results. The source made the active and inactive calls.", "data": [{"test_system": "HOP-62 NSCLC", "assay": "NCI-60 one-dose screen, 48 h (100 = growth as untreated, 0 = no growth, -100 = all killed)", "settings": "10 µM unless noted", "protocol": "Growth inhibition of the HOP-62 human Non-Small Cell Lung tumor cell line is measured as a screen for anti-cancer activity. Cells are grown in 96 well plates and exposed to the test compound for 48 hours. Compounds are tested at a single concentration, which is 10^-5 M for most compounds. The reported endpoint is percent growth (GI% or GIPRCNT), where numbers from 0 - 100% represent growth inhibition, and numbers from -100% - 0 represent cell death. For example, a value of 40 represents 60% growth inhibition. A value of 0 means no net growth occurred over the course of the experiment. A value of -40 indicates 40% of cells at the beginning of the experiment died by the end of the experiment. A value of -100 means all cells are dead at the end of the experiment.\nNCI-60 Human Tumor Cell Lines Screen was performed using the standard one-dose NCI protocol, which is described in more detail at https://dtp.cancer.gov/discovery_development/nci-60/default.htm.\nCompounds with GIPRCNT values below 10 were considered active. Activity score was based on GIPRCNT using the following formula: […]\nScore is 0 for GIPRCNT values of 100 or above, 50 for GIPRCNT values of 0, and 100 for GIPRCNT values of -100.", "values": [{"compound": "Cc1ccsc1C(NC(=O)c1ccccc1)c1cc(Cl)c2cccnc2c1O", "note": "(stereo not given)", "growth": "15%"}, {"compound": "CCc1cc2c(c3ccc(C(=O)CBr)cc13)CCCC2", "growth": "91.6%"}, {"compound": "CC(C)n1c(NCCc2ccc(O)c(O)c2)nc2c1c(=O)n(C)c(=O)n2C", "growth": "103%"}, {"compound": "COC(=O)N[C@@H](C)CNc1nccc(-c2cn(C(C)C)nc2-c2cc(Cl)cc(NS(C)(=O)=O)c2F)n1", "growth": "72.7%"}, {"compound": "Nc1c(Cl)cccc1[N+](=O)[O-]", "growth": "98.8%"}, {"compound": "CC(=O)c1cnc2ccc(-c3cc(Cl)c(O)c(Cl)c3)nc2c1NC1CCC(CN(C)C)CC1", "note": "(stereo not given)", "growth": "-34.4% [2.5 µM] (active)"}, {"compound": "CC[C@@H]1C(=O)N(C)c2cnc(Nc3ccc(C(=O)NC4CCN(C)CC4)cc3OC)nc2N1C1CCCC1", "growth": "-20.1% (active)"}, {"compound": "Cc1csc(-c2nnc(Nc3ccc(Oc4ncccc4-c4ccnc(N)n4)cc3)c3ccccc23)c1", "growth": "14.6%"}, {"compound": "C/C(=C(/c1ccc(Cl)cc1)c1ccc(OCCN2CCCC2)cc1)c1ccccc1", "growth": "90%"}, {"compound": "COc1c(OCCCN2CCOCC2)ccc2c3n(c(=NC(=O)c4cnc(N)nc4)nc12)CCN3", "growth": "12.4%"}, {"compound": "Cc1cc(N(CCNc2ccnc3cc(Cl)ccc23)Cc2ccc3c(c2)OCO3)nc(N2CCN(C)CC2)n1", "growth": "0.334% (active)"}, {"compound": "COc1ccc(Nc2ncccc2NC(=O)c2cn(Cc3cccc(Oc4ccccc4)c3)nn2)cc1", "growth": "106%"}, {"compound": "Cc1cc(C(=O)Nc2cc(Oc3ccc4nc(NC(=O)C5CC5)cn4n3)ccc2C)n(C)n1", "growth": "14.4%"}, {"compound": "O=[N+]([O-])c1cc(Br)cc2c1[nH]c1ccc(Br)cc12", "growth": "39.2%"}, {"compound": "CN1CCC(CNc2ccc3ncc(-c4cccc(OC(F)(F)F)c4)n3n2)CC1", "growth": "-53.1% (active)"}, {"compound": "CC1CCC(n2cnc3c(Cl)ncnc32)O1", "note": "(stereo not given)", "growth": "91.2%"}, {"compound": "CCc1ccc(/C=C/c2ccc(O)c3ncccc23)[n+](C)c1", "growth": "24.5%"}, {"compound": "COc1cc2c(cc1OCCCN1Cc3ccc(OCCCCC(=O)N4CCC(CCN5CCCC5)CC4)cc3C1)N=C(N)C21CCCC1", "growth": "79.9%"}, {"compound": "COc1ccc2c(CCCc3ccc(Cl)cc3Cl)c3[n+](cc2c1OC)CCc1cc2c(cc1-3)OCO2", "growth": "13.8%"}, {"compound": "COc1cc2nccc(Oc3ccc(NC(=O)Nc4cc(C)on4)c(Cl)c3)c2cc1OC", "growth": "18.4%"}, {"compound": "CN1CCC(COc2cnc(-c3cccc(Cn4nc(-c5cccc(C#N)c5)ccc4=O)c3)nc2)CC1", "growth": "45.7%"}, {"compound": "COc1cc(C2CC(c3ccc(Cl)cc3)=NN2c2ccc(Cl)cc2)cc(OC)c1OC", "note": "(stereo not given)", "growth": "100%"}, {"compound": "COc1ccc(Cc2cc(-c3ccccc3C)n[nH]c2=O)cc1", "growth": "97.8%"}, {"compound": "CC1(O)CCC(Nc2cc(-c3ccc(C(F)(F)F)cc3)c(C#N)c3nc4ccccc4n23)CC1", "note": "(stereo not given)", "growth": "64.7%"}, {"compound": "NC1(C(=O)N[C@@H](CCO)c2ccc(Cl)cc2)CCN(c2ncnc3[nH]ccc23)CC1", "growth": "33.9%"}, {"compound": "C=C1[C@@H](O)C[C@H]2C(C)(C)C[C@H](Cl)C[C@]2(C)[C@H]1C[C@H](O)[C@H]1CC(=O)NC1=O", "growth": "-38.4% (active)"}, {"compound": "CO[C@H]1C[C@@H]2CC[C@@H](C)[C@@](O)(O2)C(=O)C(=O)N2CCCC[C@H]2C(=O)O[C@H]([C@H](C)C[C@@H]2CC[C@@H](OP(C)(C)=O)[C@H](OC)C2)CC(=O)[C@H](C)/C=C(\\C)[C@@H](O)[C@@H](OC)C(=O)[C@H](C)C[C@H](C)\\C=C/C=C/C=C/1C", "growth": "28.5%"}, {"compound": "O=C(CNc1nc2ccccc2s1)Nc1ccc(-c2nc3ccccc3s2)cc1", "growth": "104%"}, {"compound": "CC(C)OP(=O)(CCC(=O)c1c[nH]c2ccccc12)OC(C)C", "growth": "88.1%"}, {"compound": "Cn1ccnc1C(=O)/C=C/c1ccc(CC(=O)Nc2ccc(S(F)(F)(F)(F)F)cc2)cc1", "growth": "-73% (active)"}, {"compound": "CN1CCN(CC(=O)Nc2ccc(-c3nc4ccccc4s3)cc2)CC1", "growth": "87.3%"}, {"compound": "N#Cc1c(-c2ccc(C(F)(F)F)cc2)c(F)c(NCCC2CCC(O)C2)n2c1nc1ccccc12", "note": "(stereo not given)", "growth": "59.2%"}, {"compound": "O=C1C=CC2(NN=C(c3ccccc3)N2c2cccc(Cl)c2)C(Cl)=C1", "note": "(stereo not given)", "growth": "63.8%"}, {"compound": "COc1cc(N2CCC(N3CCN(C)CC3)CC2)ccc1Nc1ncnc(Nc2ccccc2S(=O)(=O)C(C)C)n1", "growth": "86.7%"}, {"compound": "COc1cc2c(cc1OCCCCCCN1CCN(c3ncnc4ccccc34)CC1)N=CC1CCCN1C2=O", "note": "(stereo not given)", "growth": "-25.9% (active)"}, {"compound": "CN1CCN(CCOc2cc(OC3CCOCC3)c3c(Nc4c(Cl)ccc5c4OCO5)ncnc3c2)CC1", "growth": "29.7%"}, {"compound": "COc1ccc(-c2nc(N)ncc2Oc2ccccc2OC)c(O)c1", "growth": "27.9%"}, {"compound": "Cc1cc2c(-c3nc4ccccn4c3Nc3cccc4ccccc34)c(O)c(O)cc2c(O)c1-c1c(C)cc2c(-c3nc4ccccn4c3Nc3cccc4ccccc34)c(O)c(O)cc2c1O", "growth": "37.9%"}, {"compound": "Cc1sc2c(c1C)c(=O)nc1c(-c3nc4ccccc4s3)n[nH]n12", "growth": "90.1%"}, {"compound": "C=CC(=O)Nc1cc2c(Nc3ccc(F)c(Cl)c3)ncnc2cc1C#CC(C)(C)N1CCN(C)CC1", "growth": "-88.3% (active)"}]}]}
